# Assay results reported in PubChem BioAssay (NCATS).
# Results filed as inconclusive are left out. Values without a mark were called inactive. Calls of active or inactive are those of the source. Calls come from the whole dose curve; as a rule, active = well fitted inhibition curve with a large enough effect; inconclusive = small, poorly fitted or top-dose-only effect; inactive = flat fitted curve, though single readings scatter. Where a SMILES comes first, the peptide text is derived from it. [ ]: non-standard residue; d: D form.
# Target: Calcium and integrin-binding protein 1 (Homo sapiens) (UniProt Q99828)
# Sequence (Q99828 whole entry, looked up): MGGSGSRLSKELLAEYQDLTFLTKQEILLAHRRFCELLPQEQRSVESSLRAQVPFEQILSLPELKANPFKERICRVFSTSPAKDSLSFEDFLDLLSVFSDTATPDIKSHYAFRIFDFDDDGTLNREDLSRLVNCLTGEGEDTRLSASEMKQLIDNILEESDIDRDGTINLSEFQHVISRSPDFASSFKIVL
# Test: Primary qHTS for Identification of Calcium Integrin Binding Protein 1 (CIB1) Competitor (AID 1508620);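 note: GST tagged CIB1 binding a fluorescein labelled alphaIIb integrin peptide tracer; top concentration of the series differs between compounds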
# Details: CIB1-GST / FITC-alphaIIb peptide fluorescence polarization; series mostly up to 57.7 µM; activity change, negative = inhibition: at the top concentration
# Method in brief: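 CIB1-GST (1 uM final) and compound incubated 15 min at room temperature before adding FITC-alphaIIb peptide tracer (100 nM final). Competition for binding read by fluorescence polarization (ex 480, em 540) after another 15 min at room temperature.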
# % is set by controls: 0 for no effect and ±100 for the full control effect.
Structure (SMILES),"activity change, negative = inhibition",Potency
CC(=O)c1c(C)cc(O[C@@H]2O[C@H](CO)[C@@H](O)[C@H](O)[C@H]2O)cc1O,-1.91%,–
C[C@@H]1O[C@@H](O[C@H]2[C@H](O)[C@@H](C(=O)O)O[C@@H](O[C@H]3CC[C@@]4(C)C(CC[C@]5(C)C4CC=C4C6CC(C)(C)CC[C@]6(C(=O)O)CC[C@]45C)C3(C)C)[C@@H]2O[C@@H]2O[C@H](CO)[C@@H](O)[C@H](O)[C@H]2O)[C@H](O)[C@H](O)[C@H]1O (some centres undefined),2.54% [at 30.2 µM],–
CC(C)(O)c1ccc2c(c1)C(O)CC1C(C)(C(=O)O)CCCC21C (centres undefined),3.29%,–
CC1(C)C(O)CCC2(C)C1C(O)C=C1COC(=O)C12O (centres undefined),3.73% [at 114 µM],–
COC(=O)C1C(CC(C)=O)C=CC(O)C12Oc1cc(C)cc(O)c1C2=O (centres undefined),2.42%,–
CC(C(=O)O)C1CCC2(C)C3C(=O)C=C4C(CCC(=O)C4(C)C)C3(C)CCC12C (centres undefined),1.56%,–
O=C(O)CCc1cc2ccoc2cc1O[C@@H]1O[C@H](CO[C@@H]2OC[C@](O)(CO)[C@H]2O)[C@@H](O)[C@H](O)[C@H]1O,1.83%,–
CC(=O)N[C@H](Cc1ccc(O)cc1)C(=O)N[C@H](CCCN=C(N)N)C(=O)N[C@H](Cc1ccccc1)C(N)=O (Ac-[dY]-[dR]-[dF]-NH2),1.93% [at 114 µM],–
COc1c(C)c(C(=O)c2ccc(N)c(C(=O)O)c2)n2ccccc12,–,inactive
CC1(C)CCCC2(C)C1C(O)C=C(CO)C2(O)C(=O)O (centres undefined),3.29% [at 114 µM],–
CC1=CC2(O)/C=C/C(C)(O)CC(O)/C=C/C(=O)OC23C(=O)NC(CC(C)C)C3C1C (centres undefined),1.02%,–
COC(=O)C1(Cc2ccc(O)cc2)OC(=O)C(OC)=C1c1ccc(O)cc1 (centres undefined),0.509%,–
CC(CCC1(O)OC2CC3C4CCC5CC(O[C@@H]6O[C@H](CO)[C@@H](O)[C@H](O)[C@H]6O[C@@H]6OC[C@@H](O)[C@H](O)[C@H]6O)C(O)CC5(C)C4CCC3(C)C2C1C)CO[C@@H]1O[C@H](CO)[C@@H](O)[C@H](O)[C@H]1O (some centres undefined),-0.357% [at 30.2 µM],–
CNC(=O)c1ccc2cc([C@@]3(O)CCn4cncc43)ccc2c1,5.13% [at 114 µM],–
CCOC(=O)[C@H]1O[C@@H]1C(=O)N[C@@H](CC(C)C)C(=O)NCCC(C)C,-4.82% [at 114 µM],–
CC1=CC(=O)CC(C)(CO[C@@H]2O[C@H](CO)[C@@H](O)[C@H](O)[C@H]2O)C1(O)/C=C/C(C)=C/C(=O)O (some centres undefined),1.4%,–
C/C1=C\C[C@H](O[C@@H]2O[C@H](CO)[C@@H](O)[C@H](O)[C@H]2O)/C(C)=C/[C@H]2OC(=O)[C@H](C)[C@@H]2CC1,-2.97%,–
C/C(=C/CO)CC[C@@H]1[C@@]2(C)CCC[C@](C)(C(=O)O)C2CC[C@@]1(C)O (some centres undefined),-2.44%,–
CNC(=O)COC(=O)NCCC1CCN(c2cccc(C)n2)CC1,-0.68% [at 114 µM],–
C=C(C)[C@H]1C[C@@H](O)C(=C)CC[C@@H](O)C(=C)[C@@H](O)C1,-4.55% [at 114 µM],–

Structure (SMILES),"activity change, negative = inhibition",Potency
C=C(C(=O)O)C1CCC(C)C2CCC(=O)OC2(C)C1 (centres undefined),-12.8% [at 114 µM],–
CCC(C)/C=C(C)/C=C/C1=CC2=C(Cl)C(=O)C(C)(OC(C)=O)C(=O)C2=CN1C1CCCCN(C(CCC(N)=O)C(=O)O)C1=O (centres undefined),-16.8% [at 30.2 µM],–
COc1c2c(c(C)c3c1C(=O)OC3)OC1(C)CC(O)C3(O)C(C)(C)OC(=O)CCC3(C)C1C2 (centres undefined),-0.501%,–
COc1cc(/C=C/C(=O)OC2CC(C)=C(C(=O)O)/C2=C/CO[C@@H]2O[C@H](CO)[C@@H](O)[C@H](O)[C@H]2O)ccc1O (some centres undefined),-9.53%,–
CC1=CC(=O)CC(C)(C)C1CCC(C)OC1OC(COC(=O)c2cc(O)c(O)c(O)c2)C(O)C(O)C1O (centres undefined),-5.6%,–
C[C@]1(O)CC[C@@H]2C(C(=O)O)=CO[C@@H](O[C@@H]3O[C@H](COC(=O)c4ccc(O)cc4)[C@@H](O)[C@H](O)[C@H]3O)[C@@H]21,1.12%,–
CC(C)CNC(=O)/C=C/CCCCc1ccc2c(c1)OCO2,4.28%,–
CCNC(=O)[C@H]1O[C@H](n2cnc3c(NCC(c4ccccc4)c4ccccc4)nc(C(=O)NCCNC(=O)NC4CCN(c5ccccn5)CC4)nc32)[C@H](O)[C@@H]1O,-1.95% [at 114 µM],–
CC1(C)CC2C3=CCC4C5(C)CCC(OC6OC(CO)C(O)C(OC7OC(CO)C(O)C(OC8OC(CO)C(O)C(OC9OC(COC%10OC(CO)C(O)C(O)C%10O)C(O)C(O)C9O)C8O)C7O)C6O)C(C)(C)C5CCC4(C)C3(C)CCC2(C(=O)O)CC1O (centres undefined),1.69% [at 12.4 µM],–
CC(=O)O[C@@H]1[C@H](O[C@@H]2OC[C@](O)(CO)[C@H]2O)[C@@H](O[C@@H]2O[C@@H](C)[C@H](O)[C@@H](O)[C@H]2O)[C@H](OC(=O)[C@]23CCC(C)(C)C[C@H]2C2=CCC4[C@@]5(C)C[C@H](O)[C@H](O[C@@H]6O[C@H](C(=O)O)[C@@H](O)[C@H](O)[C@H]6O)[C@@](C)(C(=O)O)C5CC[C@@]4(C)[C@]2(C)CC3)O[C@@H]1C (some centres undefined),-1.72% [at 30.2 µM],–
CCn1c2ccccc2c2cc(CNC)ccc21,–,inactive
CC(C)(O)C1CC=C(C(=O)OCC2OC(Oc3c(O)cc(C(=O)O)cc3O)C(O)C(O)C2O)CC1 (centres undefined),-11.1%,–
O=C(O[C@H]1[C@@H]2C=CO[C@@H](O[C@@H]3O[C@H](CO)[C@@H](O)[C@H](O)[C@H]3O)[C@@H]2[C@@]2(CO)O[C@@H]12)c1ccc(O)c(O)c1,-3.44%,–
CC(=O)O[C@@]1(C)C[C@@H](O)[C@]2(O)C=CO[C@@H](O[C@@H]3O[C@H](CO)[C@@H](O)[C@H](O)[C@H]3O)[C@@H]21,4.86%,–
CC1CCC2(O1)C(C)(C)CC(O[C@@H]1O[C@H](CO[C@@H]3OC[C@](O)(CO)[C@H]3O)[C@@H](O)[C@H](O)[C@H]1O)CC2(C)O (some centres undefined),-1.07%,–
NCCCC[C@H](NC(=O)[C@@H]1Cc2ccccc2CN1C(=O)CCC(=O)c1ccccc1)C(=O)NCC(c1ccccc1)c1ccccc1,-8.35% [at 114 µM],–
C/C=C(\C)C(=O)O[C@@H](C)[C@H]1CC[C@]2(O)C3CCC4C[C@@H](OC5CC(OC)C(OC6CC(OC)C(OC7CC(OC)C(OC8OC(C)C(OC9OC(CO)C(O)C(O)C9O)C(OC)C8O)C(C)O7)C(C)O6)C(C)O5)CC[C@]4(C)C3[C@H](O)[C@@H](O)[C@]12C (some centres undefined),-0.005% [at 12.4 µM],–
CC(=O)O[C@@H]1C[C@@]23C[C@@]24CC[C@H](OC2OC[C@@H](O)[C@H](O)[C@H]2O)C(C)(C)[C@@H]4CC[C@H]3[C@]2(C)CC3OC4(C[C@@H](C)C3[C@@]12C)OCC1(C)OC14 (some centres undefined),-2.72% [at 30.2 µM],–
CC1CCC2(C(=O)OC3OC(CO)C(O)C(O)C3O)CCC3(C(=O)O)C(=CCC4C5(C)CCC(OC6OC(C)C(O)C(O)C6O)C(C)(C)C5CCC43C)C2C1C (centres undefined),-2.69% [at 30.2 µM],–
